Data on twelve compounds can be found in PubChem BioAssay (NCI).

Common to all, as to assay: NCI-60 one-dose screen, 48 h (100 = growth as untreated, 0 = no growth, -100 = all killed)
Details in all cases: 10 µM unless noted

The test system of assay [1] is HCT-15 colon.
For assay [2], the system named is HT29 colon.
Assay [3] has as its system SNB-75 CNS.
Assay [4] concerns SNB-19 CNS.
For assay [5], the system named is U251 CNS.
The subject of assay [6] is PC-3 prostate.
Assay [7] concerns SK-MEL-5 melanoma.
The test system of assay [8] is UACC-62 melanoma.
For assay [9], the system named is SK-MEL-28 melanoma.
The subject of assay [10] is SK-MEL-2 melanoma.
The test system of assay [11] is SN12C renal.
Assay [12] concerns UO-31 renal.
Assay [13] concerns TK-10 renal.
Assay [14] relates to ACHN renal.
Assay [15] deals with A498 renal.
The test system of assay [16] is CCRF-CEM leukemia.
For assay [17], the system named is MOLT-4 leukemia.
Assay [18] concerns LOX IMVI melanoma.
In assay [19] the test system is EKVX NSCLC.
Assay [20] deals with CAKI-1 renal.

Each structure is given as a SMILES string. About 83,000 compounds went through this panel and 20% of them were active in at least one assay; those are over-represented in the sample as a whole.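 The test compound was applied at a single concentration to cells in 96-well plates for 48 hours, and percent growth was recorded.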 A number with no mark means an inactive call. Calls of active or inactive are those of the source. The calls were made as follows: active = growth percent below 10; inactive = the rest.

In the case of `C/C(=C\CCc1ccsc1)CC/C=C(\C)CCCN1CCSCC1`, the growth was 82.5% in assay [1]; 88.1% in [2]; 101% in assay [3]; 96.1% in assay [4]; 88.5% in assay [5]; 80.4% in [6]. Besides, the growth in assay [7] is 77.2%; in assay [8] it was 77%; in assay [9], 94.6%; in assay [10], 89.3%; in [11], 78.9%; in assay [12] it was 59.9%. Further, the growth is 108% in assay [13]; 94.7% in assay [14]; 23.5% in assay [15]; 73.7% in assay [16]; 81.2% in assay [17].

`CN(C)CCCNc1nn2c(=O)c3ccccc3nc2c2ccccc12`: the growth in assay [1] is 55.3%; in [2], 32.6%; in assay [3], 51.2%; in assay [4], 69.7%; in assay [5] it was 57.2%; in assay [6], 62.1%. For the same compound, the growth in assay [7] is 52.6%; in assay [8], 67.3%; in assay [18], 33.8%; in assay [9], 93.2%; in [19], 53.5%; in assay [11] it was 58.3%. The growth in assay [13] is 75.3%; in assay [14], 29.9%; in [15] it was 92%; in assay [16] it was 30.3%; in assay [17], -19.6% (active).

On to `O=C(/C=C(\Nc1ccccc1)c1ccccc1)c1cn(-c2ccc([N+](=O)[O-])cc2)nn1`, for which the growth was 84.7% in [1]; 96.9% in assay [2]; 91.8% in assay [3]; 97.6% in [4]; 87.5% in [5]; 80.1% in assay [6]. For the same compound, the growth in assay [7] was 97.1%; in assay [8] it was 84.9%; in [18], 88.5%; in [10], 5.29% (active); in assay [19] it was 100%; in assay [11], 104%. Further, the growth was 69% in assay [12]; 118% in [13]; 94.6% in [14]; 108% in assay [20]; 96.2% in assay [15]; 71.4% in [16]. In [17], the growth was 64.3%.

In the case of `COc1ccc2cc(C3=CC(=O)CCC3)ccc2c1`, the growth was 99.2% in [1]; 86.7% in [2]; 95.1% in assay [3]; 92.1% in assay [4]; 102% in assay [5]; 91.3% in assay [6]. The growth was 94.3% in [7]; 77.1% in [8]; 91.1% in [18]; 92.7% in assay [10]; 99.1% in [19]; 97.2% in assay [11]. The growth is 92.4% in assay [12]; 100% in assay [13]; 107% in [14]; 102% in [20]; -87.9% (active) in assay [15]; 90.9% in assay [16]. Moreover, the growth in assay [17] was 92.9%.

`Cc1nn(-c2nc3ccccc3s2)c(C)c1Oc1ccccc1O`: the growth in assay [1] was 29.4%; in assay [2] it was 50.1%; in assay [3], 78.7%; in assay [4], 80%; in assay [5] it was 33.9%; in assay [6], 67%. Besides, the growth was 54.6% in assay [7]; 39% in [8]; 30.1% in [18]; -9.64% (active) in assay [10]; 93.2% in [19]; 73.2% in assay [11]. In addition, the growth in assay [12] is 38.9%; in assay [13] it was 100%; in assay [14], 57.8%; in [20] it was 98.8%; in assay [15], 51.7%; in assay [16], 76.6%. In assay [17], the growth is 31.6%.

Consider `O=c1[nH]c(SCc2ccccc2)nc2nc(Nc3ccc(NC(=S)Nc4ccccc4)cc3)nc(-c3ccc(O)cc3O)c12`, for which the growth is 108% in [1]; 115% in [2]; 84.6% in [3]; 86.9% in [4]; 85.3% in assay [5]; 82.6% in assay [6]. Moreover, the growth in assay [7] was 101%; in assay [8], 87.9%; in assay [18] it was 98%; in [10], 87.8%; in assay [11] it was 88%; in assay [12], 107%. For the same compound, the growth in assay [13] was 133%; in assay [14], 89.5%; in assay [20] it was 101%; in [15] it was 108%; in [16], 94.5%; in assay [17] it was 93%.

As to `O=C(COc1cccc(/C=C2\Cc3ccccc3C2=O)c1)c1ccc(Cl)cc1`, the growth in assay [1] is 160%; in assay [2] it was 69.6%; in [3], 101%; in assay [4] it was 96.5%; in assay [5], 125%; in [6], 90.3%. In addition, the growth in [7] is 89.4%; in assay [8], 91.4%; in assay [18], 128%; in [10], 72.8%; in assay [19], 88.2%; in assay [11], 95%. Besides, the growth was 18.5% in assay [12]; 163% in [13]; 154% in [14]; 104% in assay [20]; 90.1% in [15]; 89.8% in assay [16]. Further, the growth in [17] is 107%.

Consider `COc1cc(-c2nc3sc4c(c3c(=O)[nH]2)CCCCCC4)cc(OC)c1OC`, for which the growth was 24.8% in [1]; 10.5% in assay [2]; -0.669% (active) in [3]; 21.2% in assay [4]; 25.8% in assay [5]; 38% in assay [6]. Besides, the growth in [7] was 8.73% (active); in [8] it was 19.1%; in assay [9], 51.6%; in assay [10] it was 16.4%; in assay [11], 22.1%; in assay [12], 27.8%. Also, the growth in [13] is 47.6%; in assay [14], 44.5%; in [20] it was 19.9%; in [15], -12.3% (active); in assay [16], 14.3%; in assay [17] it was 14.6%.

With `COc1ccc([N+](=O)[O-])c(S(=O)(=O)c2ccc(Cl)cc2)n1`, the growth in assay [1] is 27.2%; in assay [2], 73.7%; in assay [3] it was 78%; in [4], 92%; in assay [5] it was 95.6%; in assay [6], 92.3%. Besides, the growth in [7] is 91.6%; in assay [8], 89.1%; in assay [18], 10.7%; in assay [10], 92.9%; in [11] it was 74.5%; in assay [12], 51.7%. The growth in [13] was 81.1%; in assay [14], 26.9%; in assay [20] it was 49.6%; in assay [15], 110%; in assay [16], -11.5% (active); in assay [17] it was 2.58% (active).

For the compound `CC(C)C[C@H](NC(=O)/C=C/Cn1ccc2ccccc2c1=O)B(O)O`, the growth in [1] is 67.5%; in [2] it was 8.43% (active); in assay [3], 50.2%; in assay [4], 56.2%; in [5], 55.8%; in assay [6] it was 79.1%. The growth is 23.5% in assay [7]; 17% in assay [8]; 50.8% in assay [9]; 24% in assay [10]; 54.7% in assay [11]; 48.9% in [12]. The growth in [13] is 2.1% (active); in [14], 31.7%; in [20], 45.3%; in assay [15] it was -3.46% (active); in assay [16], 12.2%; in assay [17] it was 1.78% (active).

Consider `CCCCCCC(CC#N)(CCC)CCCC` (stereo unspecified), for which the growth is 108% in [1]; 111% in assay [2]; 88.7% in assay [3]; 100% in assay [4]; 104% in assay [5]; 92.2% in [6]. For the same compound, the growth in assay [7] was 105%; in assay [18], 89.8%; in assay [10], 123%; in [11], 97.8%; in assay [12], 97.6%; in [13], 102%. Moreover, the growth in assay [14] was 99%; in assay [15], 100%; in assay [17], 97.5%.

Turning to `BrC1CC(Br)c2c1c1c(c3c2C(Br)CC3Br)C(Br)CC1Br` (stereo unspecified), the growth was 97.6% in assay [1]; 86.7% in [2]; 68.6% in assay [3]; 98.7% in [4]; 88.7% in [5]; 81.5% in assay [6]. The growth is 99.8% in assay [7]; 73.7% in assay [18]; 119% in [9]; 115% in assay [10]; 101% in assay [19]; 109% in [11]. For the same compound, the growth is 39.9% in [12]; 121% in assay [13]; 87.2% in [14]; 94.5% in assay [20]; 117% in [15]; 114% in assay [16]. The growth in assay [17] is 75.8%.
